# What was measured:
# Test in all cases: DAPPL (digital affinity profiling via proximity ligation, sequencing); 10 mM Tris-HCl pH 7.5, 50 mM NaCl, 1 mM DTT, 4% glycerol, room temperature, 30 min; GST-TFs on glutathione beads, 16-mer random dsDNA library, 0.1% formaldehyde crosslink after washing; high values mean tight binding
# FLI1 = biological target: T1, FLI1 (Homo sapiens, UniProt Q01543 1-452); conditions: protein: recombinant; tags: N-terminal GST; dsDNA, one strand shown
# T1 sequence: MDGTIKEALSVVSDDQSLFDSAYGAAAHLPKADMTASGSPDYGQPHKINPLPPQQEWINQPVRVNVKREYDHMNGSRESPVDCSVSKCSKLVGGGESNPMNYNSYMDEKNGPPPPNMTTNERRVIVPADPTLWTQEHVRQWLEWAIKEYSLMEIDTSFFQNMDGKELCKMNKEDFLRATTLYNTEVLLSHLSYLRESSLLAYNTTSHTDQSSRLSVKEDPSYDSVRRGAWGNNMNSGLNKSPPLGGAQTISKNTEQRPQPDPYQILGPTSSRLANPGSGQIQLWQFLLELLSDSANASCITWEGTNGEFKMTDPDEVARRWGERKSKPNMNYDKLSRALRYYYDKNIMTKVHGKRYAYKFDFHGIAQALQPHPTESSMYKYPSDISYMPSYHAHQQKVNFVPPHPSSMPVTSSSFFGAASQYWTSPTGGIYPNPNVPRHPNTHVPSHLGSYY
# How it was run: (§1)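 Sequencing on an Illumina NextSeq500 followed washing, crosslinking with 0.1% formaldehyde, proximity ligation (BsaI/T4 ligase, 1 h, 37 °C) and PCR amplification of pools that had been incubated for 30 min at room temperature with 200 nmole of a random double-stranded 16-mer DNA library in Tris/NaCl/DTT/glycerol buffer. Each pool held DNA-barcoded human transcription factors, expressed in yeast as GST fusions and captured on glutathione beads, plus a tag-only sample. Binding signal is a hexamer's read frequency for a factor divided by its frequency in the tag-only sample.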
# ELK1 = biological target: T2, ELK1 (Homo sapiens, UniProt P19419 1-428); conditions: protein: recombinant; tags: N-terminal GST; dsDNA, one strand shown
# T2 sequence: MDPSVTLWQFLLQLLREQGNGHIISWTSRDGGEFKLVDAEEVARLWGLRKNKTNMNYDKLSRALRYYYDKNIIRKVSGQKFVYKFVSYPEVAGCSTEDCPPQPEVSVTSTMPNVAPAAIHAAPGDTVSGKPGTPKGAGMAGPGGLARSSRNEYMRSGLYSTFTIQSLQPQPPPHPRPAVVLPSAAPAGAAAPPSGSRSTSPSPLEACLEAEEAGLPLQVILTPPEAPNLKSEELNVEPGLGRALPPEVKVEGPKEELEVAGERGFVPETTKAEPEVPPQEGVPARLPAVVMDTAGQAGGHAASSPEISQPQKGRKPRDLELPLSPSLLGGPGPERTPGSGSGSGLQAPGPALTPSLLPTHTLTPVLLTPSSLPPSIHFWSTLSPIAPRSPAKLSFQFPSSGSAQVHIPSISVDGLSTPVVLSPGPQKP
# How it was run: as §1
# GABPA = biological target: T3, GABPA (Homo sapiens, UniProt Q06546 1-454); conditions: protein: recombinant; tags: N-terminal GST; dsDNA, one strand shown
# T3 sequence: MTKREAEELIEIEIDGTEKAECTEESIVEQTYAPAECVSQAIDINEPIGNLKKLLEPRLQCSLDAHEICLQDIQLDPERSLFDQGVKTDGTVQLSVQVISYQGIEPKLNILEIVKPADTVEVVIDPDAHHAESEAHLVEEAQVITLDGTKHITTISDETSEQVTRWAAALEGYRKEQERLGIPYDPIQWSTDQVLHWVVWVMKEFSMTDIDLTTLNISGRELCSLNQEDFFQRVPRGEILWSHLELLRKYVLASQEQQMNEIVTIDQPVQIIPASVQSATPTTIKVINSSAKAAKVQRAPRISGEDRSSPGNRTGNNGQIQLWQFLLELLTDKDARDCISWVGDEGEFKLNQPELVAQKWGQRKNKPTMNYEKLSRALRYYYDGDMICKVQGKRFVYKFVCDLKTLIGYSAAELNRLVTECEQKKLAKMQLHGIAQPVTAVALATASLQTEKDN
# How it was run: as §1
# ERG = biological target: T4, ERG (Homo sapiens, UniProt P11308 1-479); conditions: protein: recombinant; tags: N-terminal GST; dsDNA, one strand shown
# T4 sequence: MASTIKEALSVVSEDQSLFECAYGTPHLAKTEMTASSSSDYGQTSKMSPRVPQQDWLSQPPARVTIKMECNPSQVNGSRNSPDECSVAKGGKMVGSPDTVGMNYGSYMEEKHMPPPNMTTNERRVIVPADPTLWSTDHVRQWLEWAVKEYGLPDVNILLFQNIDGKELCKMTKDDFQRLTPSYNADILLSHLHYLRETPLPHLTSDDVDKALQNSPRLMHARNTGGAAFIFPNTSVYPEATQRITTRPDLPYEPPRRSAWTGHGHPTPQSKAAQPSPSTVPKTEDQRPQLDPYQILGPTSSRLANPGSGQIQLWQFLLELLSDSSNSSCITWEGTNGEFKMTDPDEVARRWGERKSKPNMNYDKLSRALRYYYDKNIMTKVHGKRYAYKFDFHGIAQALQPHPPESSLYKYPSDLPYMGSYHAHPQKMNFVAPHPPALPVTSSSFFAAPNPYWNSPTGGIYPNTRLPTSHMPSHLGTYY
# How it was run: as §1
# ELF1 = ELF1 (Homo sapiens, UniProt P32519 1-619); conditions: protein: recombinant; tags: N-terminal GST; dsDNA, one strand shown
# Sequence of ELF1 (P32519 whole entry): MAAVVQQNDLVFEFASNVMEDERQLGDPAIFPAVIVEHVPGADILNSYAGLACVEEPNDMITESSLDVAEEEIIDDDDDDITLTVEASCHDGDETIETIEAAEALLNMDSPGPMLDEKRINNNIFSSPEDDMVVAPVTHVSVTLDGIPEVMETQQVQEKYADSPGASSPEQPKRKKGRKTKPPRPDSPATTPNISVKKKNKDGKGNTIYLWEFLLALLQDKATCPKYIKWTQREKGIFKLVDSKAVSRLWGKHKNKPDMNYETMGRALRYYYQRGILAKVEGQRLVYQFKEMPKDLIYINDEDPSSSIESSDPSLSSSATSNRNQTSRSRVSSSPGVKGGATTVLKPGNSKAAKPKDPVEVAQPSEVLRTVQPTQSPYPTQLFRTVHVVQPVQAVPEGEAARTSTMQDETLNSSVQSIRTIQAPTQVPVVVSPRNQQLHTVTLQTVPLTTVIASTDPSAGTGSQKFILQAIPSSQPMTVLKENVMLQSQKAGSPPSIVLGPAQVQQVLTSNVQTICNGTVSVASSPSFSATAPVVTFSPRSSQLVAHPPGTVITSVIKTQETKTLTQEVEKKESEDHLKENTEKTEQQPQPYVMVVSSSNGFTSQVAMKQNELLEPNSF
# How it was run: as §1
# EHF = biological target: T5, EHF (Homo sapiens, UniProt Q9NZC4 1-300); conditions: protein: recombinant; tags: N-terminal GST; dsDNA, one strand shown
# T5 sequence: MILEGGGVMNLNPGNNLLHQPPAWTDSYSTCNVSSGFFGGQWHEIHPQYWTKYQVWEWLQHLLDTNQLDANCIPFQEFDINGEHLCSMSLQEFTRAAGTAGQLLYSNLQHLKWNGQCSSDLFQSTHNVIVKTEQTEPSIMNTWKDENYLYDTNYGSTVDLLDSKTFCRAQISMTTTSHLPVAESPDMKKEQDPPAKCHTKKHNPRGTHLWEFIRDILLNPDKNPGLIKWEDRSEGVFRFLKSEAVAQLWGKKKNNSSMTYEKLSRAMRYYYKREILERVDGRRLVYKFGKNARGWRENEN
# How it was run: as §1
# SPI1 = SPI1 (Homo sapiens, UniProt P17947 1-270); conditions: protein: recombinant; tags: N-terminal GST; dsDNA, one strand shown
# How it was run: as §1
# SPIB = SPIB (Homo sapiens, UniProt Q01892 1-262); conditions: protein: recombinant; tags: N-terminal GST; dsDNA, one strand shown
# Sequence of SPIB (Q01892 whole entry): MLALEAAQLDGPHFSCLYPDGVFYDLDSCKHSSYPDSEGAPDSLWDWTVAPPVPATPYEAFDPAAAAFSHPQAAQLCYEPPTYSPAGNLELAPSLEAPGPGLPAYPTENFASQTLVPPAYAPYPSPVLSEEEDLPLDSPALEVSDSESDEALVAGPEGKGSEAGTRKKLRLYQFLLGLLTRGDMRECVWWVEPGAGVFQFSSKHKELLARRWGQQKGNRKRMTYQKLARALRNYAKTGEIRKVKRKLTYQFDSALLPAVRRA
# How it was run: as §1
# ELK3 = biological target: T6, ELK3 (Homo sapiens, UniProt P41970 1-407); conditions: protein: recombinant; tags: N-terminal GST; dsDNA, one strand shown
# T6 sequence: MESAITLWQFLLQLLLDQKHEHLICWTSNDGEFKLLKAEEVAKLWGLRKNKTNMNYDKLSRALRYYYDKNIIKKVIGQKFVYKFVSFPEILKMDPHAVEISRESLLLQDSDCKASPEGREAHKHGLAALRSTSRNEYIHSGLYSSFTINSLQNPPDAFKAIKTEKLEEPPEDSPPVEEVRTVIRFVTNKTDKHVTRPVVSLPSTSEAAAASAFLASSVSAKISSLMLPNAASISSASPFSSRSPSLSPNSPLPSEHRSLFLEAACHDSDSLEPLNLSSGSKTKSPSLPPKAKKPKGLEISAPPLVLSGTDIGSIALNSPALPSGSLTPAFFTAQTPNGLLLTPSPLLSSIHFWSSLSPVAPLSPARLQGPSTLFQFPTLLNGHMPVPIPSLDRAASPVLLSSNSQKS
# How it was run: as §1
# FEV = biological target: T7, FEV (Homo sapiens, UniProt Q99581 1-238); conditions: protein: recombinant; tags: N-terminal GST; dsDNA, one strand shown
# T7 sequence: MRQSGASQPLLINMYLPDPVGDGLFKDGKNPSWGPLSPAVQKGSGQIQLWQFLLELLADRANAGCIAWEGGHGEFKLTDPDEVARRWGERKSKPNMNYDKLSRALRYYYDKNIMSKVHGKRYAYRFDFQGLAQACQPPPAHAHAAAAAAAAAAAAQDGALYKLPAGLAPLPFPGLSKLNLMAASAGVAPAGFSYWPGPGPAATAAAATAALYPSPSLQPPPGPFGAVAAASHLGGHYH
# How it was run: as §1
# ETV5 = ETV5 (Homo sapiens, UniProt P41161 1-510); conditions: protein: recombinant; tags: N-terminal GST; dsDNA, one strand shown
# Sequence of ETV5 (P41161 whole entry): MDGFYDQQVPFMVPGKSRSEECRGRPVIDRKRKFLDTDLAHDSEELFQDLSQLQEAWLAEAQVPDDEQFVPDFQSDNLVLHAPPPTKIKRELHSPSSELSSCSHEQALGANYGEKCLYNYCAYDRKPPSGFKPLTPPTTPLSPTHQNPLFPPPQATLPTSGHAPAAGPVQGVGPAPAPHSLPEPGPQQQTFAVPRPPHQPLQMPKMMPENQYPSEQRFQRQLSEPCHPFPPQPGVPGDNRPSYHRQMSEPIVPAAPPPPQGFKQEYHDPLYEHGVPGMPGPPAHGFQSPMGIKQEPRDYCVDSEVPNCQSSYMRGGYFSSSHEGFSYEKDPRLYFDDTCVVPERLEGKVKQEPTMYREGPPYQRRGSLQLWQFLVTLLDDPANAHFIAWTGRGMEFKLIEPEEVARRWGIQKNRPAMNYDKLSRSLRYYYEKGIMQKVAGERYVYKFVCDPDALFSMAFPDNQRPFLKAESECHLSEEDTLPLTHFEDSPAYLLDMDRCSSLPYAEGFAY
# How it was run: as §1
# HSF1 = HSF1 (Homo sapiens, UniProt Q00613 1-529); conditions: protein: recombinant; tags: N-terminal GST; chain copies: 3; dsDNA, one strand shown
# Sequence of HSF1 (Q00613 whole entry): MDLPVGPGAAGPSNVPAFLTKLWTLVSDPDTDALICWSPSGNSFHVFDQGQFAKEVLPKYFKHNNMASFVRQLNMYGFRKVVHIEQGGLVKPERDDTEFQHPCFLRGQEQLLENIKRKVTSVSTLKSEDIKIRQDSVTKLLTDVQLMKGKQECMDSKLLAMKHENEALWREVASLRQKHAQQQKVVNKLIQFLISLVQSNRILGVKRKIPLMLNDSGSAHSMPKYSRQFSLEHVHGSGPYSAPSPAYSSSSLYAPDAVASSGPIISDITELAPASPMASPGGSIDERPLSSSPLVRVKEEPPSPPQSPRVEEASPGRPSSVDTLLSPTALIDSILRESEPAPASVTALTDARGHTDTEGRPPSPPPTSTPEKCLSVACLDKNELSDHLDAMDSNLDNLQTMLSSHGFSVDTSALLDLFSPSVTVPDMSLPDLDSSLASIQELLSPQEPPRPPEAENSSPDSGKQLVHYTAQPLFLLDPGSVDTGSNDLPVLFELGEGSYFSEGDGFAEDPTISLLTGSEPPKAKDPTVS
# How it was run: as §1
# SPIC = biological target: T8, SPIC (Homo sapiens, UniProt Q8N5J4 1-248); conditions: protein: recombinant; tags: N-terminal GST; dsDNA, one strand shown
# T8 sequence: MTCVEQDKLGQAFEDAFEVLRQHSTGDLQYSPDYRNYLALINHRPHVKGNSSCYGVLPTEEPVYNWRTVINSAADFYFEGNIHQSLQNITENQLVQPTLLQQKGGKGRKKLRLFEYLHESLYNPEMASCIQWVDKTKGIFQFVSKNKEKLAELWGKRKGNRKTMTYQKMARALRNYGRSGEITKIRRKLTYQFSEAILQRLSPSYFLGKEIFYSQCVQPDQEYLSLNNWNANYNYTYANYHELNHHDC
# How it was run: as §1
# ELF4 = ELF4 (Homo sapiens, UniProt Q99607 1-663); conditions: protein: recombinant; tags: N-terminal GST; dsDNA, one strand shown
# Sequence of ELF4 (Q99607 whole entry): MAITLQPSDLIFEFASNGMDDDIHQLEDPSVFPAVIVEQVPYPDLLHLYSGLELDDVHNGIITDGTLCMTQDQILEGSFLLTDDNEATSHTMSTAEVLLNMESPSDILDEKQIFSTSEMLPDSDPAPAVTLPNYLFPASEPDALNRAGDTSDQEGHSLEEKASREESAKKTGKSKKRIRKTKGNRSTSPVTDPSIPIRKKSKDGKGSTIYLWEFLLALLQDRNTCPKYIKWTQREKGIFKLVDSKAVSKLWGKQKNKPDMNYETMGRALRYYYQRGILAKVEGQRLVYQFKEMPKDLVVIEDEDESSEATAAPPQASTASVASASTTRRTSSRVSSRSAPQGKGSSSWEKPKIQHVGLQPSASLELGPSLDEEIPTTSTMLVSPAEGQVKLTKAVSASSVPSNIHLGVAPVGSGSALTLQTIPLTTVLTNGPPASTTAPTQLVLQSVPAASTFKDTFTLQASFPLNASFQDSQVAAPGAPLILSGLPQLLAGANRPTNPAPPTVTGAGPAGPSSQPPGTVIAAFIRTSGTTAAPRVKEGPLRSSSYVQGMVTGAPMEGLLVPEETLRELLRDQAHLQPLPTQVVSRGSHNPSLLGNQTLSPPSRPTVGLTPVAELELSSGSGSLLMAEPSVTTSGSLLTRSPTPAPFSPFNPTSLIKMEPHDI
# How it was run: as §1
# ELK4 = biological target: T9, ELK4 (Homo sapiens, UniProt P28324-2 1-405); conditions: protein: recombinant; tags: N-terminal GST; dsDNA, one strand shown
# T9 sequence: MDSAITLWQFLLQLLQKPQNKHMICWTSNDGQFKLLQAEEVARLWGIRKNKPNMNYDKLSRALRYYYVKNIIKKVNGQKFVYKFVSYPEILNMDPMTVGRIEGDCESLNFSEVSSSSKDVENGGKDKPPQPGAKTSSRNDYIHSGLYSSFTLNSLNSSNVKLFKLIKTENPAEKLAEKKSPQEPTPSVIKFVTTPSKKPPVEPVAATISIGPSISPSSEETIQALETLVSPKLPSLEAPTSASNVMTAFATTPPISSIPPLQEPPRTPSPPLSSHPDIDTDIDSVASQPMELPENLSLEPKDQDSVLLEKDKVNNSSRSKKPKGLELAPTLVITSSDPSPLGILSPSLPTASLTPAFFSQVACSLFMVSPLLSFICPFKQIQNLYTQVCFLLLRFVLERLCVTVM
# How it was run: as §1
# ETV2 = biological target: T10, ETV2 (Homo sapiens, UniProt O00321 1-342); conditions: protein: recombinant; tags: N-terminal GST; dsDNA, one strand shown
# T10 sequence: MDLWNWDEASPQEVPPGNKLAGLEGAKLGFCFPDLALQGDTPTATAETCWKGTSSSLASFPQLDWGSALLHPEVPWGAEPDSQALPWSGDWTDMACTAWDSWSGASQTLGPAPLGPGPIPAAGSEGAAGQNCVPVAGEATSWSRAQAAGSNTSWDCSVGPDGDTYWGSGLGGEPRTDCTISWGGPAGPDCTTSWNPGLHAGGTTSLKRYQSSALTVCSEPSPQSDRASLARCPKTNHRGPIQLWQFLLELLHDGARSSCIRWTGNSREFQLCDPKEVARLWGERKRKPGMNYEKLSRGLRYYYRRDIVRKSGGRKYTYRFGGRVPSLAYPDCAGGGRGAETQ
# How it was run: as §1
# ELF3 = biological target: T11, ELF3 (Homo sapiens, UniProt P78545 1-371); conditions: protein: recombinant; tags: N-terminal GST; dsDNA, one strand shown
# T11 sequence: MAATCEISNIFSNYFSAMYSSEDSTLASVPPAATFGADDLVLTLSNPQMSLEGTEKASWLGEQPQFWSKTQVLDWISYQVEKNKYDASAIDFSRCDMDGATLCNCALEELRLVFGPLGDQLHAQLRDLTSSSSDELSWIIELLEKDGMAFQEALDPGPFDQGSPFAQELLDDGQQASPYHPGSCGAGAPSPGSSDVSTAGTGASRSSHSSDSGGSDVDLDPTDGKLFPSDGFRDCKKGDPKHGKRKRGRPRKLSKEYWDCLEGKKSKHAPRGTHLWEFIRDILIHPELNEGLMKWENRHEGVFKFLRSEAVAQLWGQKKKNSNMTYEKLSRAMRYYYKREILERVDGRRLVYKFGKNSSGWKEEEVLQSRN
# How it was run: as §1
# CRX = CRX (Homo sapiens, UniProt O43186 1-299); conditions: protein: recombinant; tags: N-terminal GST; dsDNA, one strand shown
# Sequence of CRX (O43186 whole entry): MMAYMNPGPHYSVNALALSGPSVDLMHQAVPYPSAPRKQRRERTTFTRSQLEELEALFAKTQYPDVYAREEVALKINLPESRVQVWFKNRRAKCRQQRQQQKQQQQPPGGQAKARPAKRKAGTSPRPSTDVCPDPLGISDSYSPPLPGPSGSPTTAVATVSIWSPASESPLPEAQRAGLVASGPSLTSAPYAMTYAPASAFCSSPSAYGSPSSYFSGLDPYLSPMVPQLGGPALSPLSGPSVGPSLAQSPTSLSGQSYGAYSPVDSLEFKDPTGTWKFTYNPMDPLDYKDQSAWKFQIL
# How it was run: as §1
# ETV1 = ETV1 (Homo sapiens, UniProt P50549 1-477); conditions: protein: recombinant; tags: N-terminal GST; dsDNA, one strand shown
# Sequence of ETV1 (P50549 whole entry): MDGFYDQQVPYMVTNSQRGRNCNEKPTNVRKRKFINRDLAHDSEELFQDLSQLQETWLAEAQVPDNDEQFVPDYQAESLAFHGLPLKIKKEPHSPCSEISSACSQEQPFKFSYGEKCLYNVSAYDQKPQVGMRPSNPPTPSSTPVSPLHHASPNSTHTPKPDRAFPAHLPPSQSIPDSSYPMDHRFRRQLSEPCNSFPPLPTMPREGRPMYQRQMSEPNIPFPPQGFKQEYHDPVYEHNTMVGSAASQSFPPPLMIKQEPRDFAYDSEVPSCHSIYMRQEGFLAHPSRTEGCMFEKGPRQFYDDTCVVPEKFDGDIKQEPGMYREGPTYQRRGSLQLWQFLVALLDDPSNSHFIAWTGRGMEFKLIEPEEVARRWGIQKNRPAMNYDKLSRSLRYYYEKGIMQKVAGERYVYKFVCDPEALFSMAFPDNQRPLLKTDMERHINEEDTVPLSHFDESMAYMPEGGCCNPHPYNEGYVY
# How it was run: as §1
sequence,measurement,setting,value
GCCTCT,binding signal,FLI1,"1.39 fold enrichment (6-mer frequency, TF over GST control)"
same,binding signal,ELK1,"1.38 fold enrichment (6-mer frequency, TF over GST control)"
same,binding signal,GABPA,"1.37 fold enrichment (6-mer frequency, TF over GST control)"
same,binding signal,ERG,"1.35 fold enrichment (6-mer frequency, TF over GST control)"
same,binding signal,ELF1,"1.36 fold enrichment (6-mer frequency, TF over GST control)"
same,binding signal,EHF,"1.29 fold enrichment (6-mer frequency, TF over GST control)"
same,binding signal,SPI1,"1.31 fold enrichment (6-mer frequency, TF over GST control)"
same,binding signal,SPIB,"1.42 fold enrichment (6-mer frequency, TF over GST control)"
same,binding signal,ELK3,"1.32 fold enrichment (6-mer frequency, TF over GST control)"
same,binding signal,FEV,"1.39 fold enrichment (6-mer frequency, TF over GST control)"
same,binding signal,ETV5,"1.39 fold enrichment (6-mer frequency, TF over GST control)"
same,binding signal,HSF1,"1.25 fold enrichment (6-mer frequency, TF over GST control)"
same,binding signal,SPIC,"1.21 fold enrichment (6-mer frequency, TF over GST control)"
same,binding signal,ELF4,"1.42 fold enrichment (6-mer frequency, TF over GST control)"
same,binding signal,ELK4,"1.28 fold enrichment (6-mer frequency, TF over GST control)"
same,binding signal,ETV2,"1.45 fold enrichment (6-mer frequency, TF over GST control)"
same,binding signal,ELF3,"1.28 fold enrichment (6-mer frequency, TF over GST control)"
same,binding signal,CRX,"1.28 fold enrichment (6-mer frequency, TF over GST control)"
same,binding signal,ETV1,"1.32 fold enrichment (6-mer frequency, TF over GST control)"

# — article PMC7862700, “An all-to-all approach to the identification of sequence-specific readers for epigenetic DNA modifications on cytosine”
